Measured values published in the supplement of paper PMC11732987, “Enantioselective OTUD7B fragment discovery through chemoproteomics screening and high-throughput optimisation” (Communications Chemistry, 2025).
Values without a mark were called inactive.

Experiments:
Test in all cases: log2 ratio of Biotin-Ahx-Ub-VS probe labelling (compound/DMSO); higher = less target engagement, active = hit call of the paper (q ≤ 0.05, log2 ratio ≤ -1)
Conditions in all cases: treatment time: 3 h
[1] = compound: CN(Cc1cccc(Br)c1)C(=O)CCl
In short: (§1)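 For activity-based profiling, 495 µg portions of HEK293T lysate in Tris/CHAPS/IGEPAL buffer with protease inhibitors were treated in triplicate with compound at 50 or 200 µM or with DMSO for 3 h. A 1 h incubation with Biotin-Ahx-Ub-VS (0.5 µM final) followed, then NeutrAvidin enrichment, LysC and trypsin digestion and diaPASEF LC-MS/MS. The compound/DMSO base-two log ratios were averaged from median-normalised label-free quantities using an unpaired t-test. Proteins needed at least 2 unique peptides to be included.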

[2] = compound: CN(Cc1ccccc1)C(=O)CCl
In short: as §1

[3] = compound: COc1ccc(CN(C)C(=O)CCl)cc1
In short: as §1

[4] = compound: COc1cccc(CN(CCCc2ccccc2)C(=O)CCl)c1
In short: as §1

[5] = compound: ClCC(=O)N1CCc2cc(Cl)c(Cl)cc2C1
In short: as §1

[6] = compound: ClCC(=O)N1CCc2nc(ncc2C1)-c1ccccc1
In short: as §1

[7] = compound: ClCC(=O)N1CCc2nocc2C1
In short: as §1

[8] = compound: ClCC(=O)N1CCc2scc(Br)c2C1
In short: as §1

[9] = compound: ClCC(=O)NC(C1CCCC1)c1cccs1
In short: as §1

[10] = compound: ClCC(=O)NC1CCCc2ccccc12
In short: as §1

[11] = compound: ClCC(=O)NC1CCOc2ccc(Cl)cc12
In short: as §1

[12] = compound: ClCC(=O)NC1CCSc2ccccc12
In short: as §1

[13] = compound: ClCC(=O)N[C@H]1CCCc2ccccc12
In short: as §1

[14] = compound: Fc1ccc(N2CCN(c3nc4c(CN(C(CCl)=O)CC4)cn3)CC2)cc1.Cl.Cl
In short: as §1

[15] = compound: CN(Cc1cccc(OCc2ccccc2C)c1)C(=O)CCl
In short: as §1

UniProt Q4G0A6, sequence (Q4G0A6 whole entry): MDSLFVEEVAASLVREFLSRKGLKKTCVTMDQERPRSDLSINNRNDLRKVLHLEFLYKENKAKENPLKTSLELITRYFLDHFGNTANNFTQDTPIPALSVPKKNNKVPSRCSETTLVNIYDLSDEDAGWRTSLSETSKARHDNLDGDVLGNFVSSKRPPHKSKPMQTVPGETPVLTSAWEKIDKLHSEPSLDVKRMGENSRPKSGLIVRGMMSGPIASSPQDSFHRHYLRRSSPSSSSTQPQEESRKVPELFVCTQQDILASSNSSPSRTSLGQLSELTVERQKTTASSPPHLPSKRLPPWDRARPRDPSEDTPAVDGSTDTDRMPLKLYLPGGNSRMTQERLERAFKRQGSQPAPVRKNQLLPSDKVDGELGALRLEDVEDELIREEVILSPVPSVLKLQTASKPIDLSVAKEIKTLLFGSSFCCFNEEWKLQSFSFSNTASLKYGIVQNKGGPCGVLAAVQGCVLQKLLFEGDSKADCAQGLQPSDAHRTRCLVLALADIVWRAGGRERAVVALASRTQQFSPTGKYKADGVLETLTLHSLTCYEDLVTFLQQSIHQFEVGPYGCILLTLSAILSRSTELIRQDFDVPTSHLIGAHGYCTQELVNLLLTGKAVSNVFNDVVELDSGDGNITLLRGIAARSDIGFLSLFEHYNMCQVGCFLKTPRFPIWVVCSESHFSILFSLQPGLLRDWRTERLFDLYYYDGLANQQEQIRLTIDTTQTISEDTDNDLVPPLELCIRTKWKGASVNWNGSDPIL
UniProt Q9H9J4, sequence (Q9H9J4 whole entry): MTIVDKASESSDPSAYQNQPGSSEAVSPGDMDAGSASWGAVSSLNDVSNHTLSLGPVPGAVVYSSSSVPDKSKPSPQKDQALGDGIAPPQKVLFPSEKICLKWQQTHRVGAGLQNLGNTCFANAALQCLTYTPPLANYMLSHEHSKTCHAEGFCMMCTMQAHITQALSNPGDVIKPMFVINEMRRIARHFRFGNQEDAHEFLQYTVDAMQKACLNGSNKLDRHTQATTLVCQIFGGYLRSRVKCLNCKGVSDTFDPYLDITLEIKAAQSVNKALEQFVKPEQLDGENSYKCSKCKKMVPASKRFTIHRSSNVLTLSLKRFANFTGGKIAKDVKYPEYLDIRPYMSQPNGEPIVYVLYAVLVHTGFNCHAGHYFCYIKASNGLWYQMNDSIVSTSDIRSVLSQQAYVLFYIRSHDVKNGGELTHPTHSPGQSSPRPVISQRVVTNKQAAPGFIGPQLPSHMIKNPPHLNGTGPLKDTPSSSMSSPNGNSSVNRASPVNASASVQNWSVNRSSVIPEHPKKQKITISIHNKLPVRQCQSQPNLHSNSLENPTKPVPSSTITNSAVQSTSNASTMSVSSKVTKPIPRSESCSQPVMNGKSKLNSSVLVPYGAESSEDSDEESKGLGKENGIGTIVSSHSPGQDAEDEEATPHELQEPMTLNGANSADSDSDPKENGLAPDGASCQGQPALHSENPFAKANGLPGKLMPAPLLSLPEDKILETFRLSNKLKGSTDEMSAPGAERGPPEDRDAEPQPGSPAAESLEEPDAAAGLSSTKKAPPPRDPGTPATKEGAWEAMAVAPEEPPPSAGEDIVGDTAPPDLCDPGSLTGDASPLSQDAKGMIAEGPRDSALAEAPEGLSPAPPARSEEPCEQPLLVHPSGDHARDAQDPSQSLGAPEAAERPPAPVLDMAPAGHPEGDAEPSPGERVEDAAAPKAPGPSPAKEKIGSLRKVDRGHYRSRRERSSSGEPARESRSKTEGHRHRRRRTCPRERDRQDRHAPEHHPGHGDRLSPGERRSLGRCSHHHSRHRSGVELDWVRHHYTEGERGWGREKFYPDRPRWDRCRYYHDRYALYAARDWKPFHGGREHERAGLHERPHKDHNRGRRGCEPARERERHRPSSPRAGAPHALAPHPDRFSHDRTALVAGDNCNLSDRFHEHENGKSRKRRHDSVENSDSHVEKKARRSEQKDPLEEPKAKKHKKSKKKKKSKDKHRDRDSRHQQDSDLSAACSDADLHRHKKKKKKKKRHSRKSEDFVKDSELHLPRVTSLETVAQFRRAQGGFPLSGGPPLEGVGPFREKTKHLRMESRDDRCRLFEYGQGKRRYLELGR
UniProt Q9Y4E8, sequence (Q9Y4E8 whole entry): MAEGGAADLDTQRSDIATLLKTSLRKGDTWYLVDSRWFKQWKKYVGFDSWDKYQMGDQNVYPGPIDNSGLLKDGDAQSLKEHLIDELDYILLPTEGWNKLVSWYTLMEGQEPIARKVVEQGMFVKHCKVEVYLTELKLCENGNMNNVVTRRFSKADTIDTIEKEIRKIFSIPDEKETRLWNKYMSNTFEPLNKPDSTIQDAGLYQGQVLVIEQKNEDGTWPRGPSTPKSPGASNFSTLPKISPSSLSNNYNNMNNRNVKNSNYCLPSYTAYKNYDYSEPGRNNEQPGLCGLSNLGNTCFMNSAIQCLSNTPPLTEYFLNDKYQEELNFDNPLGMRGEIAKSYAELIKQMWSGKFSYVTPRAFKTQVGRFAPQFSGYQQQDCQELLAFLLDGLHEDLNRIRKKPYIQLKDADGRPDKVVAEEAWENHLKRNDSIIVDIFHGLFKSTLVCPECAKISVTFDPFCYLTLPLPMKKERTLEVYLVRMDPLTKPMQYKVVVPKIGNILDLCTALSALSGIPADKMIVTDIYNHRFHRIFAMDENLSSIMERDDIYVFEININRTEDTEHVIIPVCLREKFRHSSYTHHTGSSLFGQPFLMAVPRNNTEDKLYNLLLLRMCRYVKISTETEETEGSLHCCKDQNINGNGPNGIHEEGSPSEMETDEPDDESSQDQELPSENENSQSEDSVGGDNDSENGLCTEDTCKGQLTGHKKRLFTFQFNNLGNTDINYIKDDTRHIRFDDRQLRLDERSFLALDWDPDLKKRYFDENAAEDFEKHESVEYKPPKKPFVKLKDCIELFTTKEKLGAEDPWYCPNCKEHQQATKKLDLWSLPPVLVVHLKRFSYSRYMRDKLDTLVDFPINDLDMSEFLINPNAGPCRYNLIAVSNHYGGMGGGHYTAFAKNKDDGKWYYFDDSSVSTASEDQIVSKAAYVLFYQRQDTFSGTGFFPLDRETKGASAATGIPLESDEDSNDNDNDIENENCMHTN
UniProt Q8N6M0, sequence (Q8N6M0 whole entry): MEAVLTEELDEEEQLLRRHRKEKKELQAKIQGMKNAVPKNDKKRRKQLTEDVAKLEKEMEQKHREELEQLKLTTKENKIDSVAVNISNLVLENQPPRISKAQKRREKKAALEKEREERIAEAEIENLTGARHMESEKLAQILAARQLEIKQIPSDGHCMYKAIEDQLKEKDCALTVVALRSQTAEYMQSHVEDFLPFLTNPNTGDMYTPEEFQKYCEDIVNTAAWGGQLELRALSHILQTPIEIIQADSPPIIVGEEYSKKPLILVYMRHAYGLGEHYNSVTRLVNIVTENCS
UniProt Q5VVQ6, sequence (Q5VVQ6 whole entry): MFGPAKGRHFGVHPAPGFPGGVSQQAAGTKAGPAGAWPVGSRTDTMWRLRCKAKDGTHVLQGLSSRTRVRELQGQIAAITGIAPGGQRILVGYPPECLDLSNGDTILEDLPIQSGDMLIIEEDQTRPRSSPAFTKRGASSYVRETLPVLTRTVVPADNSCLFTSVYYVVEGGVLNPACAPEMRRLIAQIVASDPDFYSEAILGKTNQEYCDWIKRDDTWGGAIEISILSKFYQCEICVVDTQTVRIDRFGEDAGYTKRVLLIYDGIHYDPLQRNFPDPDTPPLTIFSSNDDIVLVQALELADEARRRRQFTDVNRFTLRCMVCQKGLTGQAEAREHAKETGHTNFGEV
UniProt P62068, sequence (P62068 whole entry): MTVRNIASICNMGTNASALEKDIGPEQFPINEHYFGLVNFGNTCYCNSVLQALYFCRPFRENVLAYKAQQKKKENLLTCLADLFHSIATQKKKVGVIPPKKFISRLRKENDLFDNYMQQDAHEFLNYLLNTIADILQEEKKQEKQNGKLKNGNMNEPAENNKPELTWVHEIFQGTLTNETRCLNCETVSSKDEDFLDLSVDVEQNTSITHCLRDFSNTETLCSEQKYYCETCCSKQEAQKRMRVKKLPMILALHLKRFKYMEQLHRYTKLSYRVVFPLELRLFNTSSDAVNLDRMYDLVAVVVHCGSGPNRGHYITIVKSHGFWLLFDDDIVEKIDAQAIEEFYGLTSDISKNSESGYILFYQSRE
UniProt Q14694, sequence (Q14694 whole entry): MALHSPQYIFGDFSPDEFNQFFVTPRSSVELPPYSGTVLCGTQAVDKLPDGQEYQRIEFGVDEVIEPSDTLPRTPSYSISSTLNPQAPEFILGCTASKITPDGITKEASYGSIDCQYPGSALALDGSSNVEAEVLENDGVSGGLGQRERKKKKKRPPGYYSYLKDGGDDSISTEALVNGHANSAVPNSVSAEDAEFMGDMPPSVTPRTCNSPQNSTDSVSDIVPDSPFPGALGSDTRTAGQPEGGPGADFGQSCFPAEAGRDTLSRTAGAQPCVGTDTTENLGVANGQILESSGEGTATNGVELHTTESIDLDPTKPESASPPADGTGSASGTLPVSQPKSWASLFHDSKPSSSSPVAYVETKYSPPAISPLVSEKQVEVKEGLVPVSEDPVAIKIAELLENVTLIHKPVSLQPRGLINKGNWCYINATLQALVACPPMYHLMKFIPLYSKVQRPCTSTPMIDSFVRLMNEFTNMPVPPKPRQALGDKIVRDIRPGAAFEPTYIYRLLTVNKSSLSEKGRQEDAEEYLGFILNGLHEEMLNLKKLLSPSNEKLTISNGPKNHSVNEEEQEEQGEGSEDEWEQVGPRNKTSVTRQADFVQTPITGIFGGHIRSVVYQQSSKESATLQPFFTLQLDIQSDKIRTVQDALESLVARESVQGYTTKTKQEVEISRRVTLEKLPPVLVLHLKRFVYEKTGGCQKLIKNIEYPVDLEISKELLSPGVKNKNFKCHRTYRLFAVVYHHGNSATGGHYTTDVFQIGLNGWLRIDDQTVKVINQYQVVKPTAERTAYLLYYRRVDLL

Target	log2 ratio of Biotin-Ahx-Ub-VS probe labelling ([1]; compound concentration: 50uM)	log2 ratio of Biotin-Ahx-Ub-VS probe labelling ([1]; compound concentration: 200uM)	log2 ratio of Biotin-Ahx-Ub-VS probe labelling ([2]; compound concentration: 50uM)	log2 ratio of Biotin-Ahx-Ub-VS probe labelling ([2]; compound concentration: 200uM)	log2 ratio of Biotin-Ahx-Ub-VS probe labelling ([3]; compound concentration: 50uM)	log2 ratio of Biotin-Ahx-Ub-VS probe labelling ([3]; compound concentration: 200uM)	log2 ratio of Biotin-Ahx-Ub-VS probe labelling ([4]; compound concentration: 50uM)	log2 ratio of Biotin-Ahx-Ub-VS probe labelling ([4]; compound concentration: 200uM)	log2 ratio of Biotin-Ahx-Ub-VS probe labelling ([5]; compound concentration: 50uM)	log2 ratio of Biotin-Ahx-Ub-VS probe labelling ([5]; compound concentration: 200uM)	log2 ratio of Biotin-Ahx-Ub-VS probe labelling ([6]; compound concentration: 50uM)	log2 ratio of Biotin-Ahx-Ub-VS probe labelling ([6]; compound concentration: 200uM)	log2 ratio of Biotin-Ahx-Ub-VS probe labelling ([7]; compound concentration: 50uM)	log2 ratio of Biotin-Ahx-Ub-VS probe labelling ([7]; compound concentration: 200uM)	log2 ratio of Biotin-Ahx-Ub-VS probe labelling ([8]; compound concentration: 50uM)	log2 ratio of Biotin-Ahx-Ub-VS probe labelling ([8]; compound concentration: 200uM)	log2 ratio of Biotin-Ahx-Ub-VS probe labelling ([9]; compound concentration: 50uM)	log2 ratio of Biotin-Ahx-Ub-VS probe labelling ([9]; compound concentration: 200uM)	log2 ratio of Biotin-Ahx-Ub-VS probe labelling ([10]; compound concentration: 50uM)	log2 ratio of Biotin-Ahx-Ub-VS probe labelling ([10]; compound concentration: 200uM)	log2 ratio of Biotin-Ahx-Ub-VS probe labelling ([11]; compound concentration: 50uM)	log2 ratio of Biotin-Ahx-Ub-VS probe labelling ([11]; compound concentration: 200uM)	log2 ratio of Biotin-Ahx-Ub-VS probe labelling ([12]; compound concentration: 50uM)	log2 ratio of Biotin-Ahx-Ub-VS probe labelling ([12]; compound concentration: 200uM)	log2 ratio of Biotin-Ahx-Ub-VS probe labelling ([13]; compound concentration: 50uM)	log2 ratio of Biotin-Ahx-Ub-VS probe labelling ([13]; compound concentration: 200uM)	log2 ratio of Biotin-Ahx-Ub-VS probe labelling ([14]; compound concentration: 50uM)	log2 ratio of Biotin-Ahx-Ub-VS probe labelling ([14]; compound concentration: 200uM)	log2 ratio of Biotin-Ahx-Ub-VS probe labelling ([15]; compound concentration: 50uM)	log2 ratio of Biotin-Ahx-Ub-VS probe labelling ([15]; compound concentration: 200uM)
OTUD6B (UniProt Q8N6M0)	-0.133	-0.53	-0.257	-0.515	-0.181	-0.334	-0.28	-0.784	0.0579	-1.26 (active)	0.00143	-0.718	-0.255	-0.521	-0.125	-1.1 (active)	0.0378	-0.153	-0.12	-0.0737	-0.248	-0.361	0.0363	-0.296	-0.00611	-0.364	-0.105	-1.28 (active)		
USP42 (UniProt Q9H9J4)	0.0496	0.397	-0.0195	0.165	-0.0749	0.205	0.0537	0.284	0.0405	0.669	-0.0528	0.104	0.0476	0.187	0.182	0.44	-0.428	0.159	0.113	0.286	-0.00469	0.132	0.137	0.26	-0.0967	0.0714	-0.0766	0.241		
MINDY4 (UniProt Q4G0A6)	0.681	-1.19 (active)	0.106	-0.273	0.675	0.712	0.722	0.797	0.706	0.819	0.669	0.652	0.0993	0.614	0.589	0.525	0.738	0.487	0.639	-0.0583	-0.0698	0.0712	0.832	-0.691	0.216	0.204	0.258	0.516		
USP15 (UniProt Q9Y4E8)	-0.321	-0.664	-0.368	-0.462	-0.242	-0.334	-0.289	-0.43	-0.407	-1.85 (active)	-0.105	-1.06 (active)	-0.404	-0.641	-0.779	-1.88 (active)	0.0422	-0.0218	-0.0996	-0.0168	-0.328	-0.255	0.00954	-0.189	-0.0873	-0.249	-0.441	-1.58 (active)		
USP10 (UniProt Q14694)	-0.146	-0.153	-0.177	0.0371	-0.151	-0.0732	-0.12	0.0548	-0.188	-0.0346	-0.0484	-0.151	-0.2	-0.136	-0.066	0.0425	-0.148	0.0706	-0.107	0.139	-0.314	-0.0917	-0.0829	0.0327	-0.162	0.0178	-0.0782	-0.162		
USP46 (UniProt P62068)	-0.406	-0.773	-0.252	-1.01 (active)	-0.0785	-0.634	-0.32	-1.33 (active)	-0.575	-2.77 (active)	0.0166	-1.12 (active)	-0.22	-0.641	-0.291	-1.43 (active)	0.0547	-0.255	-0.0934	-0.257	-0.229	-0.251	-0.017	-0.304	-0.00597	-0.413	-0.241	-1.72 (active)	-0.515	-0.89
YOD1 (UniProt Q5VVQ6)	-0.152	0.742	-0.391	-0.259	-0.465	-0.288	-0.0608	0.000762	0.356	-0.373	0.102	0.0411	-0.0213	-0.416	0.039	-0.482	-0.11	0.00107	-0.158	0.159	-0.167	-0.318	0.161	-0.174	0.362	-0.265	0.0837	-0.394		
